Laboratory results from paper PMC5540273 (PLoS ONE, 2017).

Each compound was assayed on T1, YANK2. Conditions: concentration: 1 μM,replicates: in singlicate; n = 1.
T1 construct: gene STK32B
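Also: KINOMEscan kinase panel screen.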

Row | Structure (SMILES) | %Inh [%]
1 | C[C@@H]1CNc2c(sc3ccc4nc(-c5ccncc5)ccc4c23)C(=O)N1 | 0
2 | CCOC(=O)N1CCC(n2cnc(-c3ccc(F)cc3)c2-c2ccnc(N)n2)CC1 [SB-219952] | 15
3 | CC(=O)Nc1nc2cnc(Nc3cc(NC(=O)c4cccc(CC(C)(C)C#N)c4)ccc3C)nc2s1 | 12
4 | Cn1ccc2ncnc(Oc3ccc(NC(=O)Nc4cnn(C(C)(C)C)c4)c(Cl)c3)c21 | 11
5 | Cc1ccc(CC(=O)N2CCc3cc(-c4cn(C)c5ncnc(N)c45)ccc32)cc1 [GSK2634758] | 0
6 | N#Cc1cccc(C(=O)NC2CCN(c3ccnc(Nc4ccc(F)cc4)n3)C2)c1 (stereo not drawn) [GSK1379708] | 0
7 | Cl.Nc1n[nH]c2cc(-c3ccccn3)ccc12 [GSK2189892] | 0
8 | Cc1nnc(-c2ccc3occ(-c4ccc(S(C)=O)cc4)c3n2)o1 (stereo not drawn) | 0
9 | NC(=O)c1ccc(-c2cc3ncnc(SCC(=O)O)c3s2)cc1 | 0
10 | Cc1cccc2c(-c3ccncc3)c(-c3ccc(F)cc3)nn12.Cl [GW461487] | 8
11 | CC(=O)c1c(-c2ccncc2)[nH]c(-c2ccncc2)c1C [GW493036] | 0

The compounds below were run on T2, YANK3. Conditions: concentration: 1 μM,replicates: in singlicate; n = 1.
T2 construct: gene STK32C

Row | Structure (SMILES) | %Inh [%]
12 | Cc1n[nH]c2cc(Nc3ccnc(Nc4cccc(CN5CCOCC5)c4)n3)ccc12 [GW682569] | 3
13 | Cn1ccc2ncnc(Oc3ccc(NC(=O)Nc4ccnc(C(F)(F)F)c4)c(Cl)c3)c21 | 0
14 | COC(=O)c1cccc(NC(=O)NC2CCN(c3ccnc(NCc4ccc(F)cc4)n3)CC2)c1 [GSK1379860] | 0
15 | CCn1c(-c2nonc2N)nc2cncc(Br)c21 [SB-738004] | 8
16 | C[C@@H]1CCN(C(=O)N2CCCC2)C[C@@H]1N(C)c1ncnc2[nH]ccc12 | 0
17 | O=C(NOCC1CC1)c1cc(Br)c(F)c(F)c1Nc1ccc(I)cc1Cl | 2
18 | C[C@@H](Oc1cc(-n2cnc3cc(-c4cnn(C)c4)ccc32)sc1C(N)=O)c1ccccc1Cl [GSK580432] | 13
19 | CN(c1ccc2c(c1)nc(NCc1ccc(F)cc1)n2C)c1ccnc(Nc2ccc(CS(C)(=O)=O)cc2)n1.Cl [GW813244] | 0
20 | NC(=O)Nc1sc(-c2ccc(F)cc2)cc1C(N)=O [GW789449] | 0
21 | O=C(Nc1n[nH]c2cc(-c3ccco3)ccc12)C1CC1 [SB-737447] | 0
22 | CCn1c(-c2nonc2N)nc2cncc(CNC3CCNCC3)c21.Cl [SB-747651] | 40
23 | C[C@@H]1CNc2c(sc3ccc4nc(-c5ccc(O)cc5)ccc4c23)C(=O)N1 | 1
24 | O=C(Nc1ccc(Oc2ccc3nc(NC(=O)C4CC4)cn3n2)c(F)c1)c1cccn(-c2ccccc2)c1=O | 37
25 | CS(=O)(=O)c1cccc(CNc2nc(Nc3ccc4c(c3)[C@@H]3C[C@@H]4CNC3=O)ncc2C(F)(F)F)c1 | 0
26 | COc1cccc(OC)c1C(=O)Nc1cccc(-c2nn3ccccc3c2-c2ccnc(Nc3cccc(F)c3)n2)c1 [GSK361065] | 0
27 | OCCn1cc(-c2cnc3nnn(Cc4ccc5ncccc5c4)c3n2)cn1 | 0
28 | CC(=O)Nc1ccc(-c2cc3ncnc(SCC(=O)O)c3s2)cc1 | 26
29 | CCN1CCN(CCCC(=O)Nc2n[nH]c3nc(-c4ccc(O)cc4)c(Br)cc23)CC1 [SB-731579] | 0
30 | O=C(Nc1cccc(Oc2ccc3nccn3n2)c1)Nc1cccc(C(F)(F)F)c1 | 0
31 | Nc1nccc(-c2ccc3c(N)n[nH]c3c2)n1 [GSK1034945] | 9
32 | COc1cc2c(Nc3ccc(NC(=O)c4ccccc4)cc3)ncnc2cc1OCCCN1CCOCC1 [GSK301329] | 10
33 | COC(=O)c1cccc(NC(=O)NC2CCN(c3ccnc(Nc4cc(OC)c(OC)c(OC)c4)n3)C2)c1 (stereo not drawn) [GSK1379767] | 0
34 | COC(=O)Nc1nc2cc(Oc3ccc(NC(=O)Nc4cc(C(F)(F)F)ccc4Cl)cc3)ccc2[nH]1.Cl [GW697465] | 13
35 | COc1cc2ncn(-c3cc(OCC4CCCCC4)c(C(N)=O)s3)c2cc1OC [GSK204559] | 6
36 | CCCC(=O)Nc1n[nH]c2ncccc12 [SB-601436] | 0
